# About 3,300 (8.5%) of roughly 39,000 compounds were called active. The full list was thinned out, with actives kept by preference.
# Test system: HepG2
# Assay: cytotoxicity call (relative viability < 0.9)
# Settings: 10 µM
row,Compound,cytotoxicity call
1,C[C@H]1CN([C@@H](C)CO)C(=O)c2cc(C3=CCCC3)cnc2O[C@H]1CN(C)C(=O)Nc1ccc(C(F)(F)F)cc1,active
2,C[C@@H]1CCCCO[C@H](CN(C)C(=O)Cc2ccccc2)[C@H](C)CN([C@@H](C)CO)C(=O)c2cc(NS(=O)(=O)c3ccc(Cl)cc3)ccc2O1,inactive
3,CN1CCCC1c1cccnc1.O=C(O)C(O)C(O)C(=O)O.O=C(O)C(O)C(O)C(=O)O (stereo not drawn),inactive
4,CN1C(=O)c2cc(NC(=O)c3cnccn3)ccc2OC[C@H]2O[C@H](CC(=O)N[C@H]3CCN(Cc4ccccc4)C3)CC[C@@H]21,inactive
5,COc1ccc([Si](C)(C)[C@H]2[C@H](CC(=O)N3Cc4ccccc4C[C@H]3CO)O[C@@]3(C(=O)N(Cc4cccc(N5C(=O)c6cccc7cccc5c67)c4)c4ccccc43)[C@@H]2C)cc1,active
6,O=C(/C=C/c1ccc(O)c(O)c1)O[C@@H]1C[C@@](O)(C(=O)O)C[C@@H](O)[C@@H]1O,active
7,NC1(Cc2ccc(Cl)cc2)CCN(c2ncnc3[nH]ccc23)CC1,active
8,O=C(CNCCO)Nc1ccc(F)c(Cl)c1,inactive
9,C=CCC[C@H](Cc1ccc(F)cc1)C(=O)O[C@@H](CNC(=O)[C@@H](CC=C)CC(=O)N[C@@H](CO)Cc1ccccc1)c1ccccc1,inactive
10,CC(=O)N(C[C@@H](O)CO)c1c(I)c(C(=O)NC[C@@H](O)CO)c(I)c(C(=O)NC[C@@H](O)CO)c1I,inactive
11,NCCCn1c2c(c3ccccc31)CCCC2,active
12,COCC#Cc1cnc2c(c1)C(=O)N([C@@H](C)CO)C[C@H](C)[C@H](CN(C)C(C)=O)O2,inactive
13,C[C@@H]1CN([C@@H](C)CO)C(=O)c2cccc(NC(=O)c3nc4ccccc4s3)c2O[C@H]1CN(C)Cc1ccc(C(=O)Nc2ccccc2N)cc1,inactive
14,C[C@@H]1CN([C@@H](C)CO)C(=O)c2cc(NS(=O)(=O)c3ccccc3)ccc2O[C@@H](C)CCCCO[C@H]1CN(C)C(=O)c1ccccc1,inactive
15,CCNC(=O)N1CCCC[C@@H]1CO,inactive
16,C[C@@H]1CN([C@H](C)CO)C(=O)Cc2cc(NC(=O)C3CC3)ccc2O[C@@H]1CN(C)S(=O)(=O)c1ccc(Cl)cc1,inactive
17,Cc1noc(C)c1NC(=O)Nc1ccc2c(c1)CC(=O)N([C@@H](C)CO)C[C@H](C)[C@@H](CN(C)S(=O)(=O)c1cccs1)O2,inactive
18,CC(C)(C)OC(=O)C[C@@H]1CC=CC[C@@H](CC(=O)N[C@H](CO)Cc2ccccc2)C(=O)N[C@@H](C(C)(C)C)COC1=O,inactive
19,COCC#Cc1ccc2c(c1)O[C@@H](CN(C)C(=O)c1ccccc1F)[C@@H](C)CN([C@@H](C)CO)S2(=O)=O,inactive
20,COc1ccc(C#Cc2ccc3c(c2)[C@]2(C(=O)N3)[C@H](c3ccccc3OCCO)N3[C@H](c4ccccc4)[C@H](c4ccccc4)OC(=O)[C@H]3[C@@H]2C(=O)O)cc1,inactive
21,Cc1noc(C)c1NC(=O)Nc1ccc2c(c1)C(=O)N([C@H](C)CO)C[C@H](C)[C@@H](CN(C)S(=O)(=O)c1cn(C)cn1)O2,inactive
22,C[C@@H]1CN([C@H](C)CO)C(=O)Cc2cc(NC(=O)Cc3ccccc3)ccc2O[C@@H]1CN(C)Cc1ccc(Cl)c(Cl)c1,active
23,COc1ccccc1CNC(=O)C[C@H]1C[C@H]2c3cc(NC(=O)Nc4ccc(C(F)(F)F)cc4)ccc3O[C@H]2[C@@H](CO)O1,inactive
